PubChem BioAssay AID687001 (Broad Institute, 2013)
Potency and affinity values are given separately. Calls of active or inactive are those of the source.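 Rule for the calls: active = signal-lowering compounds whose fitted half-maximal concentration is at or below twice the top tested dose in every run; inconclusive = runs disagree, flat 30 to 70% inhibition, or poor curve fit; inactive = the rest.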

Each compound was assayed against Protein S100-A4 (Homo sapiens) (UniProt P26447) (assay: S100A4-myosin IIA binding inhibitor potency, dose response, biochemical, fluorescence polarization, cherry-picked hits (AID 687001;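 note: 0% = DMSO neutral control wells and -100% = TFP positive control wells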)). Details: FP, S100A4/TAMRA-myosin IIA peptide binding; series mostly up to 11 µM; activity change, negative = inhibition: at the top concentration.
Chain of Protein S100-A4 (Homo sapiens) (P26447 whole entry, looked up): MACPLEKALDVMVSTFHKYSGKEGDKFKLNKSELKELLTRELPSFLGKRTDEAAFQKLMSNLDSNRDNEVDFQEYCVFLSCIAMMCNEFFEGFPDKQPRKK

Activity change, negative = inhibition, inactive:
C[C@@H](NC(=O)C[C@@H]1CC[C@H](NC(=O)C2CCC2)[C@H](CO)O1)c1ccccc1 0.215%, CCCCN1C[C@H](CSC)[C@@H](CC(=O)Nc2ccc(Br)cc2)C1=O 1.93%, COC(=O)Cc1c(C)nc(SCc2ccccc2)[nH]c1=O -0.468%, CCCNC(=O)C(Cc1ccc(C(F)(F)F)cc1)NC(=O)c1ccc2ccccc2n1 (stereo not drawn) -0.823%, Cn1c2ccccc2c(=O)c2ccc(C#Cc3ccc(N)cc3)cc21 35.4%, CCC(=O)Nc1ccc2c(c1)OC[C@H](C)N(Cc1ccccc1C(=O)O)C[C@H](C)[C@@H](OC)CN(C)C2=O -3.14%, CCOC(=O)[C@]12CCCC=C1N(Cc1cccc3ccccc13)C(=O)[C@H](CC(=O)NCCCN1CCCC1=O)C2 -4.19%, CCOC(=O)C1(C)CCCN1C(=O)c1ccc(C(F)(F)F)nc1C (stereo not drawn) -3.53%, C[C@@H]1CN([C@@H](C)CO)C(=O)c2cccc(N(C)C)c2O[C@@H]1CN(C)C(=O)Nc1cccc2ccccc12 0.748%, CCNC(=O)[C@H]1N[C@H]2c3ccc(-c4cccc(C(=O)N(C)C)c4)c(=O)n3C[C@H]2[C@@H]1CO -4.56%, O=C(C[C@H]1C[C@@H]2c3cc(NC(=O)C4CCOCC4)ccc3O[C@@H]2[C@H](CO)O1)NCCN1CCCCC1 -1.82%, O=C(CN1C(=O)NC2(CCCCCCC2)C1=O)Nc1c(Cl)cccc1Cl -3.09%, Oc1ccc(-c2cc(-c3ccc(O)cc3)nc(-c3ccccc3)n2)cc1 3.62%, CCN(CC)c1ccc(S(=O)(=O)N2CCOCC2)cc1NC(=O)COC(=O)/C=C/c1ccccc1 -2.06%, CC(C)(C)c1cc[n+](-c2[nH]c(=O)sc2/C=N/N=C(\[O-])c2ccccc2)cc1 0.307%, Cc1ccc(C(=O)N/C(=C/c2ccc(C(C)C)cc2)C(=O)NCCCN2CCOCC2)cc1 -3.71%, CC(NC(=O)COc1ccc(Br)cc1)C(=O)O (stereo not drawn) -4.84%, CC1NC2(C(=O)N(Cc3ccccc3)c3ccccc32)C2C(=O)N(c3ccccc3)C(=O)C12 (stereo not drawn) -1.42%, CC(C)NC(=O)N1[C@@H](CO)[C@@H](c2ccccc2)C12CN(C(=O)Cc1cccnc1)C2 3.57%, CC(C)C[C@H]1CN(CCCC[C@@H]2CNC(=O)C(=O)N2Cc2ccccc2)C(=O)C(=O)N1Cc1ccccc1 -0.618%, CNS(=O)(=O)c1ccc2c(c1)[nH]c(=S)n2C -20.7%, CCCC(=O)Nc1ccc2c(c1)OC[C@H](C)NC[C@H](C)[C@H](OC)CN(C)C2=O -2.13%, CC(=O)Cc1cc2cc([N+](=O)[O-])ccc2oc1=O -1.55%, C[C@@H]1CN([C@@H](C)CO)C(=O)c2cc(NC(=O)NC3CCCCC3)ccc2O[C@@H](C)CCCCO[C@@H]1CN(C)S(=O)(=O)c1cn(C)cn1 -0.131%, Cc1ccc(C(=O)N2CCN(c3ccc([N+](=O)[O-])c(N4CCOCC4)c3)CC2)cc1 -1.61%, Cc1cccc(-c2oc3ccc(-c4ccc5c(c4)OCO5)cc3c2-c2ccc(OC3CCCCO3)cc2)c1 (stereo not drawn) 3.18%, C[C@@H]1CN([C@H](C)CO)C(=O)c2cc(C#CC3CC3)cnc2O[C@@H]1CN(C)S(C)(=O)=O 1.51%, N#Cc1cccc(-c2ccc3c(c2)[C@@H]2[C@@H](CCN2C(=O)c2ccncc2)[C@@H](CO)N3)c1 16.9%, O=C(Nc1ccc(F)cc1)N1CCCCN2[C@H](CO)[C@H](c3ccc(C#Cc4ccccn4)cc3)[C@H]2C1 25.4%, CCN1C(=O)c2ccccc2S(=O)(=O)c2ccc(C(=O)NCC(OC)OC)cc21 -5.37%, CCOc1ccc(N2CC(C(=O)NNC(=O)c3ccc(Br)cc3)CC2=O)cc1 (stereo not drawn) 1.89%, CCOCCCNC(=O)c1ccc2c(c1)N(CC)C(=O)c1ccccc1S2=O (stereo not drawn) -1.78%, COc1ccc(S(=O)(=O)Nc2ccc3c(c2)C(=O)N([C@H](C)CO)C[C@H](C)[C@H](CN(C)C(=O)Nc2ccccc2)OCCCC[C@H](C)O3)cc1 19%, COc1ccc(C2/C=C\CN(S(=O)(=O)c3cccc4cccnc34)CC(=O)N2Cc2ccc(F)cc2)cc1 (stereo not drawn) -1.77%, O=C(Nc1ccc2c(c1)OCO2)N[C@@H]1CC[C@@H](CCNC(=O)C2CCCC2)O[C@H]1CO -2.33%, C[C@H](CO)N1C[C@H](C)[C@@H](CN(C)S(=O)(=O)c2cccs2)OCCCC[C@H](C)Oc2ccc(NS(C)(=O)=O)cc2C1=O 3.15%, COc1ccccc1CCNC(=O)C(=O)NCCC1CCCCN1S(=O)(=O)c1ccccc1 (stereo not drawn) -0.528%, COc1cccc(NC(=O)N(C)C[C@@H]2OCc3ccccc3-c3c(n(C)c4ccccc34)C(=O)N([C@@H](C)CO)C[C@@H]2C)c1 3.35%
